# Sampled rows, rich in hits. Any-hit rate of the full collection: about 18%.
# IL-1B inflam inh – qHTS for Inhibitors of Inflammasome Signaling: IL-1-beta AlphaLISA Primary Screen. THP-1 LPS/ATP IL-1B secretion, AlphaLISA, 16 h; stronger effect = lower value. activity change, % at 57.5 µM. 360,000 compounds, 4.7% hits. AID 743279, 2014; in the data active = activity change below about -50%; inconclusive = mostly about -30% to -49%
#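 THP-1 cells pretreated 1 hr with compounds (up to 57.5 uM final), then stimulated with LPS (250 ng/mL final) plus ATP (1.25 mM final); secreted IL-1B measured by AlphaLISA after 16 hr, decreased signal indicating inhibition.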
# TDP1 block – qHTS Assay for Inhibitors of Tyrosyl-DNA Phosphodiesterase (TDP1) | recombinant TDP1, AlphaScreen DNA substrate cleavage | Potency, µM (series often up to 130 µM), for inactives: at the top dose activity change, negative = inhibition, usual class: inhibitors | 350,000 compounds, 0.28% hits; note: potency is the fitted concentration of half-maximal effect; nearly all actives have a fitted effect of over 40% in size
# Target sequence (Q9NUW8 whole entry, looked up): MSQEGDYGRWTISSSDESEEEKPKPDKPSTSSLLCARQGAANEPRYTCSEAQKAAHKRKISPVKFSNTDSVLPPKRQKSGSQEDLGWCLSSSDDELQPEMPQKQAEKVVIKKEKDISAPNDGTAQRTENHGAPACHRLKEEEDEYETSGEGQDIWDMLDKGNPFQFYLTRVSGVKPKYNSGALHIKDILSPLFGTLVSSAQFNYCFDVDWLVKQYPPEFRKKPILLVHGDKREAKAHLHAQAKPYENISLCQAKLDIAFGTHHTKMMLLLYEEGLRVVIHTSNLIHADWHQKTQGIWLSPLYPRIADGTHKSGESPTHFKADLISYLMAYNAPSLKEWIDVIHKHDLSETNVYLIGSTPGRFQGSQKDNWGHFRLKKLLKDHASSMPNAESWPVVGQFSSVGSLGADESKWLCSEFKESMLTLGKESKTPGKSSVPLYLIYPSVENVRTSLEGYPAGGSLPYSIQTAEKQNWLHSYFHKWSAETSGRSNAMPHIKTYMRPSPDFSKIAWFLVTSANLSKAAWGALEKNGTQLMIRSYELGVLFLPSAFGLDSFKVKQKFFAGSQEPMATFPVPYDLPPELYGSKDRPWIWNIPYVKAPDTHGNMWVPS
#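 Recombinant human Tdp1 (E. coli-expressed, 1 nM final) preincubated with compounds 15 min at room temperature, then 5'-biotin/3'-phosphotyrosine-FITC DNA substrate (15 nM final) added for 5 min. AlphaScreen beads (10 ug/ml final) added 10 min; cleavage lowers signal.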
# TDP1 cell noCPT – qHTS for Inhibitors of human tyrosyl-DNA phosphodiesterase 1 (TDP1): qHTS in cells in absence of CPT; DT40 Tdp1-/- hTDP1 cells, no CPT, ATP luminescence, 48 h; 420,000 compounds, 15% hits; AID 686978, 2013; Potency, µM (titrated, usually from 46.2 µM), for the others: at the top dose activity change, negative = growth inhibition, hits mostly inhibitors; note: potency is the fitted concentration of half-maximal effect; nearly all actives have a fitted effect of over 55% in size
#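 Compound effects on proliferation are scored in DT40 Tdp1-/-;hTDP1 cells in the absence of CPT. ATP levels (CellTiter-Glo luminescence) are recorded after a ≥48 hr, 37 °C incubation.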
# Six1-Eya2 inh – qHTS Assay for Inhibitors of the Six1/Eya2 Interaction; Homeobox protein SIX1 (Homo sapiens) + Protein phosphatase EYA2 (Homo sapiens), …; AlphaScreen GST-Six1/His-Eya2 binding, biochemical; stronger effect = lower value; activity change, % (concentration not given with the values); 360,000 compounds, 0.56% hits; AID 651725, 2012; in the data active = activity change below about -65%; inconclusive = mostly about -30% to -63%
#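 Homogeneous AlphaScreen proximity assay pairing GST-Six1 with His-tagged Eya2 (added as 5X mix: 250 nM and 500 nM) in 50 mM Tris pH 8.0, 300 mM NaCl, 1 mM TCEP. Glutathione donor and nickel acceptor beads; 1 h, 37 °C, dark.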
# CtBP-E1A blk – qHTS Assay for Inhibitors of the CtBP/E1A Interaction; AID 651724, 2012; CtBP / adenovirus E1A interaction (AlphaScreen); 340,000 compounds, 0.49% hits; AlphaScreen GST-E1A/His-CtBP binding, 1536-well; stronger effect = lower value; activity change, % (no concentration beside the values); in the data active = activity change below about -65%; inconclusive = mostly about -30% to -63%
#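 GST-E1A and His-tagged CtBP (125 nM each as 5X stock) were preincubated with pin-transferred compound for 2 h at 37 °C in the dark, then glutathione donor and nickel acceptor beads were added for 1 h before AlphaScreen reading.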
# DT40 TDP1 CPT – qHTS for Inhibitors of human tyrosyl-DNA phosphodiesterase 1 (TDP1): qHTS in cells in presence of CPT | chicken DT40 Tdp1-/-;hTDP1 cells + 20 nM CPT, ATP luminescence, 48 h | Potency, µM (highest dose often 46.2 µM), for the others: at the top dose activity change, negative = growth inhibition, most hits filed as inhibitors | 420,000 compounds, 12% hits; note: potency is the fitted concentration of half-maximal effect; nearly all actives have a fitted effect of over 55% in size
#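 Chicken DT40 Tdp1-/- cells complemented with human TDP1, 400 cells/well, exposed to compounds plus 20 nM camptothecin for at least 48 h at 37 C; viability read as ATP content by CellTiter-Glo luminescence.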
# Starred values were filed as active, the others as inactive; ? = inconclusive; . = no result given; [ ] = another dose, or the depositor's remark. Unless noted, calls come from the whole dose curve; as a rule, active = well fitted curve in the direction sought with a large enough effect; inconclusive = small, poorly fitted or top-dose-only effect, or another doubt; inactive = no such curve, though single readings can be large; an effect the other way counts as inactive or inconclusive. % is set by controls: 0 for no effect and ±100 for the full control effect.
SMILES,IL-1B inflam inh,TDP1 block,TDP1 cell noCPT,Six1-Eya2 inh,CtBP-E1A blk,DT40 TDP1 CPT
CC1(Oc2cccc(F)c2)CCN(Cc2ccc(-c3ccccn3)cc2)C1 (stereo not given),7.0,.,18.4µM*,-9.4,-3.9,?
O=c1c(-c2ccc(Cl)cc2)nc2cnc(N3CCNCC3)nc2n1CCc1ccccc1,.,.,18.4µM*,.,.,11.6µM*
Cc1cc(OCC(=O)Nc2cc(-c3nc4ccccc4[nH]3)ccc2C)ccc1Cl,.,-0.6%,7.31µM*,.,.,14.6µM*
CC(=O)c1ccc2ccccc2c1OC(=O)c1ccncc1,1.1,.,25.9µM*,5.6,1.7,?
C=CCn1cc(C(=O)NCCOC)c(=O)c2cc(S(=O)(=O)N3CCCCCC3)ccc21,-16.8,1.6%,?,1.2,.,?
O=C(c1cccc(S(=O)(=O)N2CCN(c3ccccc3)CC2)c1)N1CCCCCCC1,-14.0,.,13µM*,-12.6,-2.8,?
CCc1[nH]nc(C(=O)NC2CCCc3c2cnn3-c2cc(C)cc(C)c2)c1C (stereo not given),-2.3,3.2%,?,-1.8,-1.2,0.4%
COc1ccccc1CNC(=O)C1CC2Cn3c(nc4ccccc43)C2N1C (stereo not given),8.0,0.0%,?,-5.2,-9.7,-14.8%
Cc1ccc(Cn2ccc(NC(=O)c3cc4nc5c(c(C(F)(F)F)n4n3)CCc3ccccc3-5)n2)cc1,.,0.0%,.,.,.,.
CCOc1ccc(C(=O)NCC(=O)NNC(=O)c2cc(C)oc2C)cc1OCC,4.6,1.4%,24.7%,-3.4,-8.0,-17.7%
CC1CC(C)CN(S(=O)(=O)c2ccc(C(=O)Nc3nnc(-c4cccs4)o3)cc2)C1 (stereo not given),25.9,10.2%,5.01µM*,-7.5,-2.8,6.31µM*
CCOc1ccc(CNC(=O)c2[nH]c3ccccc3c2Sc2ccc(C)cc2)cc1,.,8.6%,?,.,.,?
Cc1ccc(Cn2c(CCNc3nc(-c4ccc(C)cc4)cs3)nc3cc(C(=O)NCCCO)ccc32)cc1,-8.0,.,14.6µM*,8.6,-3.8,20.6µM*
CC(C)c1ccc(NC(=O)c2cccc(Br)c2)cc1,-52.2*,6.2%,?,7.1,.,-26.1%
OCCOCCn1c(C(CO)Nc2nc(-c3ccc(F)cc3)cs2)nc2ccccc21 (stereo not given),1.3,.,?,4.0,-10.4,-22.1%
Cc1nc(N2CCN(c3ccccn3)CC2)c2c(C)c(C(=O)Nc3ccc(Br)cc3C)sc2n1,-24.2,7.0%,?,6.8,8.4,16.4µM*
CCN(CC(=O)Nc1ccc(NC(C)=O)cc1)C(=O)Cc1coc2cc(C)c(C)cc12,-14.7,-4.6%,-21.0%,-7.9,0.1,-3.3%
CCOC(=O)C1CCN(c2cc3c(cc2NC(=O)c2ccccc2OCC)n(C)c(=O)n3C)CC1,38.4,9.9%,5.8µM*,-20.5,-29.3,20.6µM*
COc1ccc(-c2c(=O)n(OCc3ccccc3[N+](=O)[O-])c3ccccc3[n+]2[O-])c(OC)c1,-8.7,0.6%,18.4µM*,-6.4,-1.0,?
COc1cccc(NC(=O)CCC2CCN(C(=O)c3cccc(NC(C)=O)c3)CC2)c1,2.1,5.8%[56.1 µM],2.5%,-2.0,9.3,-0.2%
O=C(Nc1cccnc1)c1cccs1,21.5,4.3%,0.366µM*,-1.3,4.2,0.326µM*
OC(C#Cc1ccccn1)c1cccs1 (stereo not given),-95.1*,-2.0%,16.4µM*,-27.2,-15.5,18.4µM*
Cc1onc(-c2c(F)cccc2Cl)c1C(=O)OCC(=O)c1c[nH]c2ccccc12,-52.2*,.,18.4µM*,-12.9,-12.0,?
CCCNC(=O)Cc1cc(=O)[nH]c(=O)[nH]1,42.2,2.2%,-3.9%,1.0,1.5,9.1%
NC(=O)c1ccc(=O)n(C2OC(CO)C(O)C2O)c1 (stereo not given),-8.0,.,-10.5%,-3.5,-2.0,?
SMILES,IL-1B inflam inh,TDP1 block,TDP1 cell noCPT,Six1-Eya2 inh,CtBP-E1A blk,DT40 TDP1 CPT
N/C(CCN1CCOCC1)=N/O,7.0,2.5%,-6.1%,3.4,1.7,-1.7%
Cc1ccc(NC(=O)CSc2nc(C)c(C)c(C)n2)cc1S(=O)(=O)N1CCOCC1,32.5,1.9%,?,0.4,2.2,-20.9%
O=C(C1=C[C@@H](c2ccc(C(F)(F)F)cc2)C[C@@H](OCCCCO)O1)N1CCN(Cc2ccc3c(c2)OCO3)CC1,?,3.8%,?,-0.8,-5.1,18.4µM*
Cc1ccc(-c2nnc(SCC(=O)NC(C)(C)C)nc2-c2ccc(C)cc2)cc1,.,10.4%,?,.,.,29.1µM*
COc1ccc(S(=O)(=O)NC2CC(=O)N(c3ccc(C)c(C)c3)C2)cc1C (stereo not given),-8.5,.,?,-5.3,3.3,?
Cc1noc(C)c1CSCC(=O)Nc1nc2c(F)cc(F)cc2s1,-2.0,-19.4%,23.1µM*,-9.3,-14.8,?
CCC(C)N(C(=O)CSc1nnc2ccccn12)C1CCS(=O)(=O)C1 (stereo not given),-4.4,-9.5%,-7.3%,2.1,6.6,-4.5%
COc1ccc2occ(CC(=O)Nc3ccc(S(=O)(=O)Nc4nccc(C)n4)cc3)c2c1,.,-2.3%,7.4%,.,.,-4.3%
CCCCCCCCN1C(=O)[C@H](CC(=O)NCc2ccccc2)C[C@@]2(C(=O)OCC)CCC=C12,?,.,?,-3.0,1.5,?
COc1ccc(N2CCN(C3CC(=O)N(C)C3=O)CC2)cc1 (stereo not given),21.2,1.0%,-6.5%,-0.2,2.8,1.6%
COc1ccc(CCNC(=O)c2ccc3c(c2)ncn3-c2ccc(C)cc2C)cc1OC,.,13.0%,20.6µM*,.,.,?
CCOC(=O)c1sc2nc(C)nc(NCc3ccc(F)cc3)c2c1C,?,.,25.9µM*,3.6,17.4,25.9µM*
